From the OligoGym collection come the findings set out here.
Note: reference of the scale not given here.

The first assay addresses MON2. Put plainly: pooled miR-30 sensor sort-seq; sequence = guide strand. The settings on record: shRNA.
Turning to TAGTCGAAAACAAAGAACGATT, the sensor-assay potency score (higher = more potent) is -1.16.

In the case of TAGAAAATCTGTCACAACCAAC, the sensor-assay potency score (higher = more potent) is -1.49.

In the case of TTGGACATCTCCTTTAACGGGT, the sensor-assay potency score (higher = more potent) was -0.305.

On to TACAATATCACGAAAAACCTTG, for which the sensor-assay potency score (higher = more potent) is -0.21.

For TAAACTAATATTGAGTTCTTGG, the sensor-assay potency score (higher = more potent) is -0.234.

The target of the next assay is MOV10. The description is as above. Particulars: shRNA.
With TTGTACAGGGAGTTGTAGGTGA, the sensor-assay potency score (higher = more potent) came out at 0.0022.

In turn, TATTCCTGCAGCTTCTTCTTGG registered a sensor-assay potency score (higher = more potent) of 0.321.

On to TTCACCTTGAAGGTCAGCCCAT, for which the sensor-assay potency score (higher = more potent) was -0.593.

As for TTAATTGCCTCCACTAACGTGA, the sensor-assay potency score (higher = more potent) was 0.283.

For the sequence AAGCTGATCTTGAAGTCGCGGT, the sensor-assay potency score (higher = more potent) was 0.0595.

For the sequence TTGAGTTTCACATCTGAGGGCA, the sensor-assay potency score (higher = more potent) worked out at 0.674.

Take TTCAGGTAGGAAGTCACTGTGG: the sensor-assay potency score (higher = more potent) is -0.627.

On to TTTCTTTACAGAACTCCAGGAA, for which the sensor-assay potency score (higher = more potent) is -0.0759.

TTGATCTCTGCGATCTCCTTAG: the sensor-assay potency score (higher = more potent) is -0.607.

Consider TTCTTCTACTGAACCCACCTTC, for which the sensor-assay potency score (higher = more potent) was -0.0526.

Regarding TAACGTGACAGTCTTGCCGGTG, the sensor-assay potency score (higher = more potent) was -0.472.

Sequence TTGAAGGTAAAGTTCACCTTGA displayed a sensor-assay potency score (higher = more potent) of 0.564.
